Data on six compounds can be found in PubChem BioAssay (Tox21).

The nature of experiment [1]: qHTS assay to identify aromatase inhibitors - cell viability counter screen (AID 743084).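 Note: cells stimulated with testosterone during compound exposure; nearly all actives have a fitted effect of over 55% in size.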
The target in experiment [2] is Aryl hydrocarbon receptor (Homo sapiens) (UniProt P35869). Briefly: qHTS assay to identify small molecule that activate the aryl hydrocarbon receptor (AhR) signaling pathway (AID 743085).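 For activation: HG2L7.5c1 human HepG2 liver cells with stably integrated DRE-driven firefly reporter; series mostly up to about 70 µM.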 Note: nearly all actives have a fitted effect of over 15% in size. Note: potency is the fitted concentration of half-maximal effect. The method in brief: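 Luminescence read-out: ONE-Glo reagent, 30 min at room temperature, in HG2L7.5c1 HepG2 reporter cells treated 24 h at 37C. Viability was measured beforehand by CellTiter-Fluor fluorescence after 30 min at 37C.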
In general terms: In qHTS, concentration-response curves come from the screen itself.

Experiment [3] in a line: qHTS assay to identify small molecule that activate the aryl hydrocarbon receptor (AhR) signaling pathway - cell viability counter screen (AID 743086).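 Note: HepG2 liver cells carrying the AhR DRE luciferase reporter; series mostly up to about 70 µM; nearly all actives have a fitted effect of over 45% in size.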 The method in brief:
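Cytotoxicity counter screen: CellTiter-Fluor signal (30 min, 37 C) in 4000 HepG2 cells/well carrying the DRE-luciferase reporter, following 24 h compound exposure at 37 C.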

The target in experiment [4] is Peroxisome proliferator-activated receptor gamma (Homo sapiens) (UniProt P37231). Briefly: qHTS assay to identify small molecule agonists of the peroxisome proliferator-activated receptor gamma (PPARg) signaling pathway (AID 743094; active = well fitted activation curve with a large enough effect in the signal ratio in the repeat runs, not every such curve was filed as active; the % refers to the signal ratio). An outline of the steps:
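Quantitative HTS agonist mode: stable HEK293H line with UAS-beta-lactamase reporter under PPARg control, 17 h compound exposure at 37C, fluorescence after 1 h FRET substrate loading at room temperature.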

The nature of experiment [5]: qHTS assay to identify small molecule antagonists of the peroxisome proliferator-activated receptor gamma (PPARg) signaling pathway - cell viability counter screen (AID 743194). Note: nearly all actives have a fitted effect of over 55% in size. The method in brief:
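Viability was measured as CellTiter-Glo luminescence in GeneBLAzer PPARg UAS-bla HEK293H cells. These cells had been exposed 17 h at 37 C to compounds together with rosiglitazone at 50 nM final, with the beta-lactamase readout taken in the same wells.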

A short description of experiment [6]: qHTS assay for small molecule agonists of the antioxidant response element (ARE) signaling pathway (AID 743202; active = well fitted activation curve with a large enough effect in the signal ratio in the repeat runs, not every such curve was filed as active; the % refers to the signal ratio; note: potency is the fitted concentration of half-maximal effect). An outline of the steps:
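An ARE-responsive beta-lactamase gene stably integrated in HepG2 cells serves as reporter. After 5 h plating and 16 h compound incubation at 37 C, fluorescence of the B/G FRET substrate was measured.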

Experiment [7] is described as follows: qHTS assay for small molecule agonists of the antioxidant response element (ARE) signaling pathway - cell viability counter screen (AID 743203; calls by dose curve; note: nearly all actives have a fitted effect of over 55% in size). An outline of the steps:
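Seeded at 2,000 cells/well, ARE-bla HepG2 cells were incubated 5 hrs before compound addition. After 16 hrs of treatment at 37C with 5% CO2, CellTiter-Glo reagent was added and luminescence read 30 min later.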

The nature of experiment [8]: qHTS assay for small molecule activators of the heat shock response signaling pathway - cell viability counter screen (AID 743209). Note: nearly all actives have a fitted effect of over 50% in size. The method in brief: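 First, HSE-bla HeLa cells were seeded at 1500 cells/well and kept overnight at 37 C. Next, compounds were pinned in and incubated 5 h. After the FRET substrate step, CellTiter-Glo was added and luminescence read 30 min later.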

Experiment [9] is described as follows: qHTS assay for small molecule activators of the heat shock response signaling pathway (AID 743210; active = well fitted activation curve with a large enough effect in the signal ratio in the repeat runs, with a control signal flat, not every such curve was filed as active; the % refers to the signal ratio;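 note: HeLa cells with beta-lactamase reporter driven by heat shock elements; series mostly up to about 63 µM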). The method in brief: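 In HSE-bla HeLa cells, 5 h compound incubation (37 C) precedes addition of LiveBLAzer B/G substrate; after 2.5 h at room temperature, fluorescence intensity indicates reporter induction.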
Experiment [10] can be described thus: qHTS assay to identify small molecule agonists of the peroxisome proliferator-activated receptor delta (PPARd) signaling pathway - cell viability counter screen (AID 743211). Note: nearly all actives have a fitted effect of over 55% in size. The method in brief:
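Read-out: CellTiter-Glo luminescence, 30 min RT, measured in the same wells as the beta-lactamase reporter. Cells: GeneBLAzer PPAR delta UAS-bla HEK293H, 3000 cells/well, compound exposure 17 h at 37C.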

The target of experiment [11] is Peroxisome proliferator-activated receptor delta (Homo sapiens) (UniProt Q03181). As to the kind of experiment: qHTS assay to identify small molecule agonists of the peroxisome proliferator-activated receptor delta (PPARd) signaling pathway (AID 743212; calls by dose curve). The method in brief:
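HEK293H UAS-bla reporter cells, human PPARd system; compounds delivered in DMSO after 5 h plating, then at 37 C. Beta-lactamase FRET read, 2 h RT substrate step.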

A short description of experiment [12]: qHTS assay to identify small molecule antagonists of the peroxisome proliferator-activated receptor delta (PPARd) signaling pathway - cell viability counter screen (AID 743213). Note: nearly all actives have a fitted effect of over 50% in size. An outline of the steps: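 Agonist-stimulated (L165041, 300 nM final) HEK293H PPARd UAS-bla cells are exposed to compounds for 17 h at 37 C, and ATP-based luminescence (CellTiter-Glo) from the same wells reports cytotoxicity.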

The target of experiment [13] is Peroxisome proliferator-activated receptor delta (Homo sapiens) (UniProt Q03181). Briefly: qHTS assay to identify small molecule antagonists of the peroxisome proliferator-activated receptor delta (PPARd) signaling pathway (AID 743215; active = well fitted inhibition curve with a large enough effect in the signal ratio in the repeat runs, not every such curve was filed as active; the % refers to the signal ratio; note: series mostly up to about 62 µM). An outline of the steps: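 Inhibition of L165041-driven (300 nM final) PPARd signaling is scored in HEK293H UAS-bla cells. Exposure lasts 17 h at 37 C; beta-lactamase activity is then read by FRET substrate fluorescence after 2 h at room temperature.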

Experiment [14] concerns the target Bile acid receptor (Homo sapiens) (UniProt Q96RI1). Briefly: qHTS assay to identify small molecule antagonists of the farnesoid-X-receptor (FXR) signaling pathway (AID 743217; active = well fitted inhibition curve with a large enough effect in the signal ratio in the repeat runs, not every such curve was filed as active; the % refers to the signal ratio; note: potency is the fitted concentration of half-maximal effect). An outline of the steps: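 Antagonist mode against 50 uM (final) chenodeoxycholic acid stimulation in FXR-bla HEK 293T cells, 16 h at 37 °C. Inhibition detected as reduced beta-lactamase activity via LiveBLAzer B/G FRET fluorescence after 2 h at room temperature.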

Experiment [15] in a line: qHTS assay to identify small molecule agonists of the farnesoid-X-receptor (FXR) signaling pathway - cell viability counter screen (AID 743218). Note: nearly all actives have a fitted effect of over 45% in size. The method in brief: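 Cytotoxicity counter-screen run in parallel, same wells: FXR-UAS-bla HEK 293T cells dosed 16 h at 37 C, viability read by CellTiter-Glo luminescence after 30 min at room temperature.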
For experiment [16], the target named is Bile acid receptor (Homo sapiens) (UniProt Q96RI1). Briefly: qHTS assay to identify small molecule agonists of the farnesoid-X-receptor (FXR) signaling pathway (AID 743220; active = well fitted activation curve with a large enough effect in the signal ratio in the repeat runs, not every such curve was filed as active; the % refers to the signal ratio). An outline of the steps:
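Beta-lactamase reporter under UAS control in GeneBLAzer FXR HEK 293T cells (5000/well) measured with LiveBLAzer FRET substrate after 2 h at room temperature. Compound exposure lasted 16 h at 37C.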

The nature of experiment [17]: qHTS assay to identify small molecule antagonists of the farnesoid-X-receptor (FXR) signaling pathway - cell viability counter screen (AID 743221; active = well fitted cell-killing curve with a large enough effect in the repeat runs, not every such curve was filed as active; note: nearly all actives have a fitted effect of over 50% in size). The method in brief: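 HEK 293T FXR-bla cells, 5 h pre-incubation; compound + CDCA 50 uM final, 16 h, 37 C; beta-lactamase FRET read first, then CellTiter-Glo luminescence, 30 min RT.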
In experiment [18] the target is Vitamin D3 receptor (Homo sapiens) (UniProt P11473). As to the kind of experiment: qHTS assay to identify small molecule agonists of the vitamin D receptor (VDR) signaling pathway (AID 743222; calls by dose curve). An outline of the steps:
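Quantitative HTS agonist-mode screen: compounds in DMSO were pin-transferred onto VDR-bla cells and incubated 16 h at 37C, 5% CO2. Reporter activity was detected with LiveBLAzer B/G FRET substrate after 2 h at room temperature.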

Experiment [19] has the same target. Briefly: qHTS assay to identify small molecule antagonists of the vitamin D receptor (VDR) signaling pathway (AID 743223; active = well fitted inhibition curve with a large enough effect in the signal ratio in the repeat runs, not every such curve was filed as active; the % refers to the signal ratio). An outline of the steps: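 Beta-lactamase reporter read-out: FRET substrate fluorescence after 2 h at room temperature, following 16 h exposure of VDR-bla cells to test compound plus 3 nM (final) 1alpha,25-dihydroxyvitamin D3 agonist at 37C.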

Experiment [20] concerns the target Peroxisome proliferator-activated receptor gamma (Homo sapiens) (UniProt P37231). Briefly: qHTS assay to identify small molecule antagonists of the peroxisome proliferator-activated receptor gamma (PPARg) signaling pathway (AID 743191; calls by dose curve; note: nearly all actives have a fitted effect of over 30% in size; note: potency is the fitted concentration of half-maximal effect). The method in brief: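 Beta-lactamase reporter under UAS control in HEK293H PPARg-bla cells; compound treatment 17 h at 37C. Read-out: fluorescence intensity after 1 h room-temperature incubation with LiveBLAzer B/G FRET substrate.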

“And” between values parts separate entries of the source, which are not always exact repeats. Equal entries are not always repeated. Records with an inconclusive call do not appear. The source holds several records for some structures; these can differ, active in one and inactive in another. The source made the active and inactive calls. Unless noted, calls come from the whole dose curve; as a rule, active = well fitted curve in the direction sought with a large enough effect in the repeat runs; inconclusive = weak or mixed curves; inactive = no such curve, though single readings can be large; an effect the other way counts as inactive or inconclusive.

Chain of Aryl hydrocarbon receptor (Homo sapiens) (P35869 whole entry, looked up): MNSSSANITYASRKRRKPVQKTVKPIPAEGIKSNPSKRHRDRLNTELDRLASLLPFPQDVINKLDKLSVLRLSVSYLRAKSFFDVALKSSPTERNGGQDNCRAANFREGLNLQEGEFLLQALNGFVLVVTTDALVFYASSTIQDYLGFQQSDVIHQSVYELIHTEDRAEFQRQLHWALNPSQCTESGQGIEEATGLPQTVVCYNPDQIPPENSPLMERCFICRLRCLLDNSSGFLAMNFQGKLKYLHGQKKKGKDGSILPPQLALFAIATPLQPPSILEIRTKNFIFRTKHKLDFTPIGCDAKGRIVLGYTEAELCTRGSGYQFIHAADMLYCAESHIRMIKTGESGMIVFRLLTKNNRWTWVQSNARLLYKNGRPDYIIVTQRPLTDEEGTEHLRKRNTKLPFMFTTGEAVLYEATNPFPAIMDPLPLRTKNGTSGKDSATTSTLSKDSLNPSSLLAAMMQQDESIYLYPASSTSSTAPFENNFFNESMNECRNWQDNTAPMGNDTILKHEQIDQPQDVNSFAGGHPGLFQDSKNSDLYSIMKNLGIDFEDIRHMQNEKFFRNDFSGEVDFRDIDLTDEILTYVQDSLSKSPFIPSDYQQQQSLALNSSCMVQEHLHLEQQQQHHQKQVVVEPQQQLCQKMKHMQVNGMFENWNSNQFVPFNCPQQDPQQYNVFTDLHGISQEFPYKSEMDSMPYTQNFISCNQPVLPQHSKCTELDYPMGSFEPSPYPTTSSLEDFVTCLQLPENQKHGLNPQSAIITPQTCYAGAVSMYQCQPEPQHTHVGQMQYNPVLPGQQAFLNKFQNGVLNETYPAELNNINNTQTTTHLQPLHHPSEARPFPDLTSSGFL
Chain of Vitamin D3 receptor (Homo sapiens) (P11473 whole entry, looked up): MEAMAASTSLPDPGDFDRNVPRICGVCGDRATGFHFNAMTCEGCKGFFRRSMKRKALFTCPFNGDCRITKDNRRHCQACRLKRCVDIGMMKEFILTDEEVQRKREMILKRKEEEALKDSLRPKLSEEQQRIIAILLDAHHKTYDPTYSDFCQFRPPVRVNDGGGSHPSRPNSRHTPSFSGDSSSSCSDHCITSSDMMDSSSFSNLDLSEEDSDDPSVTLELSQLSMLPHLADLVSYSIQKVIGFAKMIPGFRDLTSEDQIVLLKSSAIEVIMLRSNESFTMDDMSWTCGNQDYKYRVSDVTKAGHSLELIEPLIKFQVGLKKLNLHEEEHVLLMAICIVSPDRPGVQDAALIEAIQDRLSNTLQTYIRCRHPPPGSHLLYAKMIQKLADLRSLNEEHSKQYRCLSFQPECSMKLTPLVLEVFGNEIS
Chain of Peroxisome proliferator-activated receptor delta (Homo sapiens) (Q03181 whole entry, looked up): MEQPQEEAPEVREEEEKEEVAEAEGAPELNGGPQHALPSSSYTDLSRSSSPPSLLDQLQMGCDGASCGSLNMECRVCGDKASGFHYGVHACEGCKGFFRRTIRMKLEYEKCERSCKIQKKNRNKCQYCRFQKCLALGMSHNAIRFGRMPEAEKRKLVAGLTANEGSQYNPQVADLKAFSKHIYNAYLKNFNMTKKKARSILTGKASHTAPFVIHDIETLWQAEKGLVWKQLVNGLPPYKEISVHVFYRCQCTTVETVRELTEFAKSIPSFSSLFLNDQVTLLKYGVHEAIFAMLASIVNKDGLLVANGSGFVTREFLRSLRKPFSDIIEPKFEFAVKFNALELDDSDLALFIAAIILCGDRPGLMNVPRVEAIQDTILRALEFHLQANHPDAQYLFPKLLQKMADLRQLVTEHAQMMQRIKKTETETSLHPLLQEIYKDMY
Chain of Bile acid receptor (Homo sapiens) (Q96RI1 whole entry, looked up): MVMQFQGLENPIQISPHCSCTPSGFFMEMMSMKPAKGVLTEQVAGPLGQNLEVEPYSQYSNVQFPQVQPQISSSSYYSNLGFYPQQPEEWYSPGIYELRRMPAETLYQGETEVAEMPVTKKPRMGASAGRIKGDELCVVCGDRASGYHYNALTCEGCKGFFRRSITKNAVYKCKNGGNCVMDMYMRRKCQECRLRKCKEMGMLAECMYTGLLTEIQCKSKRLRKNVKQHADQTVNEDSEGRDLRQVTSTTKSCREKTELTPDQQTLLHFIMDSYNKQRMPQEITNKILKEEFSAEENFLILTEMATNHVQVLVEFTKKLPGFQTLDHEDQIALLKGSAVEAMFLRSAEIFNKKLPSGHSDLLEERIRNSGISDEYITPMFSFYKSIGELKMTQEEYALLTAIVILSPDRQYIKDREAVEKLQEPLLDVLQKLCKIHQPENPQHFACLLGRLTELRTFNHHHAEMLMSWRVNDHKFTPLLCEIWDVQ
Chain of Peroxisome proliferator-activated receptor gamma (Homo sapiens) (P37231 whole entry, looked up): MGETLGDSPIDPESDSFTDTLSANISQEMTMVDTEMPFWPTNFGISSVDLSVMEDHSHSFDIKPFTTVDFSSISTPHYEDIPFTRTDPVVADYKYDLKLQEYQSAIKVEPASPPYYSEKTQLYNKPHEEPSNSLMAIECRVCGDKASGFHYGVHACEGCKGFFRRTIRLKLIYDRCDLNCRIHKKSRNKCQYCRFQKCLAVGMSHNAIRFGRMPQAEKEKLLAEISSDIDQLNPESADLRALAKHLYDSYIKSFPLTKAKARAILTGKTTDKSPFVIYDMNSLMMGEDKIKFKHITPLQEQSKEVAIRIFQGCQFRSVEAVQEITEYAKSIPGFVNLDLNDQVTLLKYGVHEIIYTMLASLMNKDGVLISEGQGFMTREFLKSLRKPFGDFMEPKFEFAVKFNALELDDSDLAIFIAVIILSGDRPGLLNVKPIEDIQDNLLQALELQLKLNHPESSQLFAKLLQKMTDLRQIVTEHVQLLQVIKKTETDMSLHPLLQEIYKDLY

In the case of `CC(O)COc1ccccc1` (stereo not drawn), the Potency entry in experiment [1], in [2], in [3], in [4], in experiment [5] and in [6] was “inactive” each time. For the same compound, the Potency entry in [7], in experiment [10], in [12], in experiment [14], in experiment [15] and in experiment [19] was “inactive” in each case. Besides, the compound was classed as inactive in experiment [8], in experiment [9], in [11], in experiment [13], in [16] and in experiment [17]. Further, the outcome in experiment [18] was inactive.
Take `Cc1c(N(C)CS(=O)(=O)O)c(=O)n(-c2ccccc2)n1C`: the Potency entry in experiment [1], in experiment [2], in [3], in [4], in experiment [5] and in experiment [6] was “inactive” throughout. Further, the Potency entry in experiment [7], in experiment [10], in experiment [12], in [15] and in experiment [19] was “inactive” each time. In addition, the outcome in [8], in [9], in experiment [11], in [13], in experiment [17] and in experiment [18] was inactive.
Turning to `CCN(CC)CCOC(=O)c1ccc(N)cc1`, the Potency entry in experiment [1], in experiment [2], in experiment [3], in experiment [4], in experiment [20] and in [5] was “inactive” each time. For the same compound, the Potency result in [6], in experiment [7], in experiment [10], in experiment [12] and in experiment [19] was “inactive” each time. Also, the call in [8], in experiment [9], in experiment [17] and in experiment [18] was inactive.
For the compound `CCOC(=O)C(C)(C)Oc1ccc(Cl)cc1`, the Potency entry in experiment [1], in experiment [2], in experiment [3], in [4], in experiment [20] and in experiment [5] was “inactive” throughout. The Potency result in experiment [6], in [7], in experiment [10], in experiment [12], in [14] and in experiment [15] was “inactive” each time. The Potency entry in experiment [19] is “inactive”. In addition, the call in experiment [8], in [9], in experiment [11], in experiment [13], in experiment [16] and in [17] was inactive. In addition, the compound was classed as inactive in [18].
In the case of `O=c1c(-c2ccc(O)cc2)coc2cc(O)cc(O)c12`, the Potency result in experiment [1], in experiment [3], in experiment [4], in experiment [5], in experiment [7] and in experiment [10] was “inactive” in each case. Also, the Potency result in experiment [12], in [15] and in experiment [19] was “inactive” each time. In addition, the Potency entry in experiment [2] is “inactive and 12.2 µM (active)”; in [20], 48.1 µM (active) and 38.9 µM (active); in experiment [6] it was 6.74 µM (active) and 10.6 µM (active); in [14] it was 38.9 µM (active) and 26.6 µM (active). The call in experiment [8], in experiment [9], in [11], in experiment [16], in [17] and in experiment [18] was inactive.
Turning to `Cc1ccc(O)c(-n2nc3ccccc3n2)c1`, the Potency entry in [1], in experiment [3], in [4], in experiment [5], in experiment [7] and in experiment [10] was “inactive” each time. Further, the Potency result in experiment [12], in [14] and in experiment [19] was “inactive” each time. In addition, the Potency in experiment [2] is 21.1 µM (active) and 60.6 µM (active) and 17.2 µM (active); in [6], 60.6 µM (active). The result in experiment [8], in experiment [9], in experiment [11], in experiment [13], in experiment [16] and in [17] was inactive. Further, the compound was called inactive in experiment [18].
